Laboratory results as given in PubChem BioAssay (NCATS).
Inconclusive results are not listed. Activity calls are given as the source filed them. Calls follow the shape of the dose curve; as a rule, active = well fitted curve in the direction sought with a large enough effect; inconclusive = small, poorly fitted or top-dose-only effect, or another doubt; inactive = no such curve, though single readings can be large; an effect the other way counts as inactive or inconclusive.

Columns and labels:
[1] = qHTS of pediatric cancer cell lines to identify multiple opportunities for drug repurposing: Primary screen for NB1643 cells (AID 1347099); also: nearly all actives have a fitted effect of over 50% in size; also: potency is read from the fitted curve at half-maximal effect
How it was run: (§1)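 Plated cells (500-1,000 per well, growth media) were allowed to settle for 5 hours, treated with compound dilutions for 48 hours, then lysed with CellTiter-Glo for 15 min at room temperature before luminescence reading.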

[2] = qHTS of pediatric cancer cell lines to identify multiple opportunities for drug repurposing: Primary screen for LAN-5 cells (AID 1347100); also: potency is read from the fitted curve at half-maximal effect
How it was run: (§2)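 Cells (500-1,000/well) in growth media were settled 5 h at 37 degrees C, then given compounds for 48 h. Viability was read as CellTiter-Glo luminescence. Primary runs used MIPE at 11 points (0.78 nM-46 µM) and NPC at 8 points (0.59 nM-46 µM); follow-ups used 11 points.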

[3] = qHTS of pediatric cancer cell lines to identify multiple opportunities for drug repurposing: Primary screen for Rh18 cells (AID 1347102); also: nearly all actives have a fitted effect of over 65% in size; also: potency is read from the fitted curve at half-maximal effect
How it was run: as §2

[4] = qHTS of pediatric cancer cell lines to identify multiple opportunities for drug repurposing: Primary screen for control Hh wild type fibroblast cells (AID 1347106);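 also: series mostly up to about 46 µM; a drop in luminescence marks cytotoxicity and a rise apparent proliferation; nearly all actives have a fitted effect of over 55% in size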
How it was run: as §2

[5] = qHTS of pediatric cancer cell lines to identify multiple opportunities for drug repurposing: Primary screen for Rh41 cells (AID 1347108); also: nearly all actives have a fitted effect of over 70% in size; also: potency is read from the fitted curve at half-maximal effect
How it was run: as §1

[6] = qHTS of pediatric cancer cell lines to identify multiple opportunities for drug repurposing: Primary screen for RD cells (AID 1347104); also: nearly all actives have a fitted effect of over 55% in size; also: potency is read from the fitted curve at half-maximal effect
How it was run: as §1

[7] = qHTS of pediatric cancer cell lines to identify multiple opportunities for drug repurposing: Primary screen for MG 63 (6-TG R) cells (AID 1347105); also: nearly all actives have a fitted effect of over 50% in size; also: potency is read from the fitted curve at half-maximal effect
How it was run: as §1

[8] = qHTS of pediatric cancer cell lines to identify multiple opportunities for drug repurposing: Primary screen for Rh30 cells (AID 1347107); also: nearly all actives have a fitted effect of over 75% in size; also: potency is read from the fitted curve at half-maximal effect
How it was run: as §2

[9] = qHTS of pediatric cancer cell lines to identify multiple opportunities for drug repurposing: Primary screen for OHS-50 cells (AID 1347103); also: nearly all actives have a fitted effect of over 40% in size; also: potency is read from the fitted curve at half-maximal effect
How it was run: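 Cells (500-1,000/well) rested 5 h, then received compounds for 48 h; metabolically active cells were measured by CellTiter-Glo luminescence. Final concentrations spanned up to 46 µM (MIPE, 11-point) or 0.59 nM-46 µM (NPC, 8-point) in primary screens, 11-point in follow-ups.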

[10] = qHTS of pediatric cancer cell lines to identify multiple opportunities for drug repurposing: Confirmatory screen for NB1643 cells (AID 1347109); also: nearly all actives have a fitted effect of over 45% in size
How it was run: as §2

[11] = qHTS of pediatric cancer cell lines to identify multiple opportunities for drug repurposing: Confirmatory screen for BT-12 cells (AID 1347112); also: nearly all actives have a fitted effect of over 55% in size
How it was run: as §2

[12] = qHTS of pediatric cancer cell lines to identify multiple opportunities for drug repurposing: Confirmatory screen for LAN-5 cells (AID 1347113); also: nearly all actives have a fitted effect of over 65% in size
How it was run: as §2

[13] = qHTS of pediatric cancer cell lines to identify multiple opportunities for drug repurposing: Confirmatory screen for DAOY cells (AID 1347114); also: nearly all actives have a fitted effect of over 65% in size
How it was run: (§3)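 Viability measured as metabolically active cells via CellTiter-Glo luminescence following 48 hours of compound exposure, 11-point dilutions in confirmatory testing. 500-1,000 cells/well plated 5 hours before dosing; controls were DMSO and 2.3 µM bortezomib.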

[14] = qHTS of pediatric cancer cell lines to identify multiple opportunities for drug repurposing: Confirmatory screen for SJ-GBM2 cells (AID 1347116); also: nearly all actives have a fitted effect of over 60% in size
How it was run: as §3

[15] = qHTS of pediatric cancer cell lines to identify multiple opportunities for drug repurposing: Confirmatory screen for BT-37 cells (AID 1347117); also: nearly all actives have a fitted effect of over 55% in size
How it was run: as §2

[16] = qHTS of pediatric cancer cell lines to identify multiple opportunities for drug repurposing: Confirmatory screen for A673 cells (AID 1347110);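 also: cells exposed to compound for 48 h before the viability read; nearly all actives have a fitted effect of over 65% in size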
How it was run: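 qHTS titration format: primary MIPE 0.78 nM-46 µM (11 pts), NPC 0.59 nM-46 µM; confirmation 11 pts. 48 h, CTG luminescence.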

[17] = qHTS of pediatric cancer cell lines to identify multiple opportunities for drug repurposing: Confirmatory screen for SK-N-MC cells (AID 1347111);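 also: potency is read from the fitted curve at half-maximal effect; cells exposed to compound for 48 h before the readout; nearly all actives have a fitted effect of over 70% in size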
How it was run: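 Metabolically active cells were quantified by ATP-dependent luminescence (CellTiter-Glo, 15 min at room temperature) following 48 h treatment. Cells had been plated at 500-1,000 per well and settled for 5 h beforehand.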

[18] = qHTS of pediatric cancer cell lines to identify multiple opportunities for drug repurposing: Confirmatory screen for NB-EBc1 cells (AID 1347115);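 also: cells exposed to compound for 48 h before the viability read; nearly all actives have a fitted effect of over 45% in size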
How it was run: as §2

[19] = qHTS of pediatric cancer cell lines to identify multiple opportunities for drug repurposing: Confirmatory screen for TC32 cells (AID 1347118)
How it was run: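 qHTS, TC32, 48 h drug treatment, CellTiter-Glo luminescence as a proxy for metabolically active cells; primary top concentration 46 µM (MIPE 11-pt, NPC 8-pt); confirmatory 11-pt.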

Measured: Potency

CC(C)[C@H](O)C(=O)N[C@@H](C)C(=O)N[C@@H]1C(=O)N(C)CCc2ccccc21
active: [1] 20.9 µM
inactive: [2] | [3] | [4] | [5]

Cc1cc(NC(=O)Nc2ccc(N(C)C)cc2)c2cc(F)cc(F)c2n1
inactive: [1] | [2] | [3] | [6] | [7] | [4] | [8] | [5]

COc1ccc(Cn2ccc3ccc(C(=O)NO)cc32)cc1
inactive: [3] | [7] | [5]
active: [1] 14.8 µM | [2] 20.9 µM

NCc1c[nH]c(=S)n1[C@H]1CCc2c(F)cc(F)cc2C1
active: [1] 9.35 µM | [2] 23.5 µM | [3] 16.6 µM | [6] 33.2 µM

CC[C@@H]([C@H](C)O)n1ncn(-c2ccc(N3CCN(c4ccc(OCC5CO[C@@](Cn6cncn6)(c6ccc(F)cc6F)C5)cc4)CC3)cc2)c1=O (some centres not stated)
active: [1] 23.5 µM | [2] 18.7 µM | [9] 21.7 µM | [6] 20.9 µM
inactive: [7] | [4]

COc1nccc(-c2c(-c3ccc(F)cc3)ncn2C2CCNCC2)n1
inactive: [1] | [2] | [3] | [7] | [4] | [5]

CC(O)=C(C#N)C(=O)Nc1ccc(C(F)(F)F)cc1
inactive: [2] | [3] | [4]
active: [1] 23.5 µM

CCC(=O)NCC[C@@H]1CCc2ccc3c(c21)CCO3
inactive: [1] | [2] | [3] | [7] | [4] | [8]

O=C(C=Cc1ccc(O)cc1)c1ccc(O)cc1O
inactive: [3] | [4]
active: [1] 13.2 µM | [2] 20.9 µM

CC(C)CN(C[C@H](O)[C@H](Cc1ccccc1)NC(=O)O[C@H]1CCOC1)S(=O)(=O)c1ccc(N)cc1
inactive: [1] | [2] | [3] | [10] | [11] | [12] | [13] | [14] | [15]

Cc1cc2c(cc1C1(c3ccc(C(=O)O)cn3)CC1)C(C)(C)CCC2(C)C
inactive: [1] | [2] | [3] | [7] | [4] | [5]

C[C@H]1O[C@@H](n2cc(F)c(=O)[nH]c2=O)[C@H](O)[C@H]1O
active: [1] 18.7 µM | [2] 13.2 µM
inactive: [3] | [9] | [4]

Cc1ccccc1C(C(=O)NC1CCCCC1)N(C(=O)CNc1ccc(C#N)cc1)c1cccc(F)c1 (configuration not stated)
inactive: [1] | [2] | [3] | [6] | [7] | [4] | [8] | [5]

CC1CNc2c(cccc2S(=O)(=O)N[C@@H](CCCN=C(N)N)C(=O)N2CC[C@@H](C)C[C@@H]2C(=O)O)C1 (some centres not stated)
active: [1] 5.26 µM | [2] 9.35 µM | [17] 20.8 µM
not listed: [4] | [6] | [10] | [12] | [14] | [19]
inactive: all other assays above

CN[C@@H](C)[C@H]1[C@H](O)C[C@@]2(C)[C@@H]3CC[C@H]4C(C)(C)[C@@H](NC)CC[C@@]45C[C@@]35CC[C@]12C
inactive: [1] | [2] | [3] | [7] | [4] | [8] | [5]

COc1c(C)cnc(Cn2cnc3c(Cl)nc(N)nc32)c1C
active: [1] 0.264 µM | [2] 0.166 µM | [3] 0.332 µM | [9] 0.432 µM | [5] 1.18 µM
inactive: [8]

NC1(C(=O)N[C@@H](CCO)c2ccc(Cl)cc2)CCN(c2ncnc3[nH]ccc23)CC1
inactive: [4]
active: [1] 1.87 µM | [2] 18.7 µM | [3] 2.35 µM | [7] 7.43 µM | [5] 0.743 µM

COc1cc(N2CCN(C)CC2)ccc1Nc1nc(N)c(C(=O)c2c(Cl)cccc2Cl)s1
active: [1] 14.8 µM | [2] 16.6 µM | [6] 29.6 µM
inactive: [9] | [7] | [4] | [8] | [5]

CC(=O)OCC(=O)[C@@]1(O)CC[C@H]2[C@@H]3CCC4=CC(=O)C=C[C@]4(C)[C@@H]3[C@@H](O)C[C@@]21C
inactive: [1] | [2] | [3] | [6] | [7] | [4] | [8]

NC(=O)c1noc([C@H](CCCC2CCCCC2)CC(=O)NO)n1
active: [1] 18.7 µM | [2] 14.8 µM | [3] 13.2 µM | [9] 7.69 µM | [8] 18.7 µM | [5] 14.8 µM
inactive: [4]

CN1N=C(N)c2cn([C@@H]3O[C@H](COP(=O)(O)O)[C@@H](O)[C@@H]3O)c3ncnc1c23
active: [1] 16.6 µM | [2] 0.166 µM | [3] 9.35 µM | [9] 0.193 µM | [5] 2.35 µM | [17] 3.69 µM | [19] 0.737 µM
